Measurements from PubChem BioAssay (Tox21).
“And” between values parts separate entries of the source, which are not always exact repeats. Equal values may be shown once. Records with an inconclusive call do not appear. The source holds several records for some structures; these can differ, active in one and inactive in another. The source made the active and inactive calls. Unless noted, calls come from the whole dose curve.

Assays:
[1] = qHTS assay to identify small molecule antagonists of the sonic hedgehog signaling (Shh) pathway (AID 1259369); note: nearly all actives have a fitted effect of over 45% in size; note: potency is the fitted concentration of half-maximal effect
Method in brief: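 Antagonist mode: compound added to 3T3 Gli1-Luc cells followed by conditioned-medium stimulation, 24 h at 37 C, 5% CO2. Inhibition taken as loss of Gli1-driven luciferase luminescence.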

[2] = qHTS assay to identify small molecule agonists of the androgen receptor (AR) signaling pathway in the presence of an antagonist - cell viability counter screen (AID 1259379; active = well fitted curve in the direction sought with a large enough effect in the repeat runs; an effect the other way counts as inactive or inconclusive; note: nearly all actives have a fitted effect of over 25% in size; note: potency is the fitted concentration of half-maximal effect)
Method in brief: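 Cytotoxicity counter-screen run in the same wells as the nilutamide-challenged (3.0 µM final) AR agonist assay in MDA-kb2 cells. Compounds tested at 15 concentrations for 16 h, 37 °C without CO2; CellTiter-Fluor fluorescence read.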

[3] = qHTS assay to identify small molecule agonists of the estrogen receptor beta (ER-beta) signaling pathway - cell viability counter screen (AID 1259380; active = well fitted curve in the direction sought with a large enough effect in the repeat runs; an effect the other way counts as inactive or inconclusive; note: nearly all actives have a fitted effect of over 30% in size; note: potency is the fitted concentration of half-maximal effect)
Method in brief: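 Cell viability counter screen: CellTiter-Glo luminescence (30 min, room temperature) measured in the same wells as the beta-lactamase readout, after 16 hr compound exposure at 37C of ER-beta-bla HEK293T cells in 2% charcoal-stripped FBS medium.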

[4] = target: Androgen receptor (Homo sapiens) (UniProt P10275); assay: qHTS assay to identify small molecule agonists of the androgen receptor (AR) signaling pathway in the presence of an antagonist (AID 1259381); note: nearly all actives have a fitted effect of over 15% in size; note: potency is the fitted concentration of half-maximal effect
Method in brief: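 Agonist-mode confirmation run against 3.0 uM final nilutamide: compounds titrated at 15 concentrations onto MDA-kb2 MMTV-luciferase reporter cells. Luminescence measured with ONE-Glo following 16 hr incubation, 37C, 0% CO2.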

[5] = qHTS assay to identify small molecule antagonists of the estrogen receptor beta (ER-beta) signaling pathway - cell viability counter screen (AID 1259382; active = well fitted curve in the direction sought with a large enough effect in the repeat runs; an effect the other way counts as inactive or inconclusive; note: nearly all actives have a fitted effect of over 55% in size; note: potency is the fitted concentration of half-maximal effect)
Method in brief: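 Cytotoxicity was measured in the same wells by CellTiter-Glo luminescence after 30 min at room temperature. Cells were ER-beta-bla HEK293T in charcoal-stripped serum, given compound together with 1 nM E2 and incubated 16 h at 37C.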

[6] = target: Estrogen receptor (Homo sapiens) (UniProt P03372); assay: qHTS assay to identify small molecule agonists of the estrogen receptor alpha (ER-alpha) signaling pathway in the presence of an antagonist (AID 1259383); note: top concentration of the series differs between compounds; nearly all actives have a fitted effect of over 15% in size
Method in brief: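 Agonist-mode confirmation run in the presence of 10.0nM (final) ICI-182,780 antagonist. The reporter was ERE-driven luciferase in VM7Luc4E2 cells, grown in charcoal-stripped serum. Cells were exposed to 15-concentration compound series for 22hr, then ONE-Glo luminescence was read.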

[7] = qHTS assay to identify small molecule agonists or antagonists of the thyroid stimulating hormone receptor (TSHR) signaling pathway - wild type cell line counter screen (AID 1259384)
Method in brief: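 Wild-type HEK293 cells were plated 18 h at 37 C/5% CO2, pin-dosed with compound plus Ro20-1724 medium, held 30 min at room temperature, then given cAMP-d2 and anti-cAMP-cryptate; fluorescence was read after 1 h. Fifteen concentrations, triplicate.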

[8] = target: Estrogen receptor beta (Homo sapiens) (UniProt Q92731); assay: qHTS assay to identify small molecule agonists of the estrogen receptor beta (ER-beta) signaling pathway (AID 1259377; active = well fitted activation curve with a large enough effect in the signal ratio in the repeat runs, not every such curve was filed as active; the % refers to the signal ratio)
Method in brief: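 Screening used GripTite ER-beta-UAS-bla cells held in 2% charcoal-stripped FBS medium. After overnight (16 hr) compound incubation at 37C, beta-lactamase activity was detected with a FRET substrate by fluorescence.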

[9] = target: Thyrotropin receptor (Homo sapiens) (UniProt P16473); assay: qHTS assay to identify small molecule antagonists of the thyroid stimulating hormone receptor (TSHR) signaling pathway (AID 1259385); note: nearly all actives have a fitted effect of over 20% in size
Method in brief: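 TSHR-HEK293 cells were plated and held 18 h at 37C/5% CO2, then given compound plus Ro20-1724 and stimulated with TSH at 1.5 ng/mL final. After 30 min at room temperature, cAMP was detected with cAMP-d2/anti-cAMP-cryptate (1 h) by fluorescence.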

[10] = target: Estrogen receptor beta (Homo sapiens) (UniProt Q92731); assay: qHTS assay to identify small molecule antagonists of the estrogen receptor beta (ER-beta) signaling pathway (AID 1259378; active = well fitted inhibition curve with a large enough effect in the signal ratio in the repeat runs, not every such curve was filed as active; the % refers to the signal ratio; note: potency is the fitted concentration of half-maximal effect)
Method in brief: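 ER-beta-UAS-bla HEK293T (GripTite) cells in 2% charcoal-stripped FBS medium were preincubated 6 hr at 37C, dosed with compound, then stimulated with 1 nM E2 (final) for 16 hr; beta-lactamase reporter read by B/G FRET fluorescence after 2 hr substrate loading.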

Measured: Potency

Androgen receptor (Homo sapiens), sequence (P10275 whole entry, looked up): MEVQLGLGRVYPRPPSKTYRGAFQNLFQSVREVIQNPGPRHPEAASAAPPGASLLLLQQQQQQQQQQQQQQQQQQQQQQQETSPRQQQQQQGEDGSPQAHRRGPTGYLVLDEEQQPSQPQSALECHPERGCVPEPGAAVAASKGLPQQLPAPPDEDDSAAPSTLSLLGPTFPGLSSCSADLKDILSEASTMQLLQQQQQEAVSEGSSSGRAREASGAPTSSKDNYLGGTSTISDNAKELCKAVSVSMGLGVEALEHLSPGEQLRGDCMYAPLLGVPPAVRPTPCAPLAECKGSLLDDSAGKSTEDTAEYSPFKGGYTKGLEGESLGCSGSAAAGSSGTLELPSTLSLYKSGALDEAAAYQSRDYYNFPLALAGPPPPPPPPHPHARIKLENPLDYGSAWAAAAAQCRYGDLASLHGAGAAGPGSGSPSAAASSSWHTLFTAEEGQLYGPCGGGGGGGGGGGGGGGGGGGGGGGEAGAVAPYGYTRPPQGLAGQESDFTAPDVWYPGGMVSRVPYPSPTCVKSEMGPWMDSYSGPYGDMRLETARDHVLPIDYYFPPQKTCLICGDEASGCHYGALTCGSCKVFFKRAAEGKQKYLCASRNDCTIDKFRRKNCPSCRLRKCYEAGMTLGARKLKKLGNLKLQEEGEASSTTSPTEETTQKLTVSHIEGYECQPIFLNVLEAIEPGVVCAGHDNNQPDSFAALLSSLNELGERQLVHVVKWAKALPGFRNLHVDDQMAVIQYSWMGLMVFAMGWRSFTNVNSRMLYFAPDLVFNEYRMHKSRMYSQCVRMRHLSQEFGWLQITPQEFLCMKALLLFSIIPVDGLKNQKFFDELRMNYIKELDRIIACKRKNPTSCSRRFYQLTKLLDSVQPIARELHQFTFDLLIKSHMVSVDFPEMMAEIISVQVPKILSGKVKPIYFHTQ
Thyrotropin receptor (Homo sapiens), sequence (P16473 whole entry, looked up): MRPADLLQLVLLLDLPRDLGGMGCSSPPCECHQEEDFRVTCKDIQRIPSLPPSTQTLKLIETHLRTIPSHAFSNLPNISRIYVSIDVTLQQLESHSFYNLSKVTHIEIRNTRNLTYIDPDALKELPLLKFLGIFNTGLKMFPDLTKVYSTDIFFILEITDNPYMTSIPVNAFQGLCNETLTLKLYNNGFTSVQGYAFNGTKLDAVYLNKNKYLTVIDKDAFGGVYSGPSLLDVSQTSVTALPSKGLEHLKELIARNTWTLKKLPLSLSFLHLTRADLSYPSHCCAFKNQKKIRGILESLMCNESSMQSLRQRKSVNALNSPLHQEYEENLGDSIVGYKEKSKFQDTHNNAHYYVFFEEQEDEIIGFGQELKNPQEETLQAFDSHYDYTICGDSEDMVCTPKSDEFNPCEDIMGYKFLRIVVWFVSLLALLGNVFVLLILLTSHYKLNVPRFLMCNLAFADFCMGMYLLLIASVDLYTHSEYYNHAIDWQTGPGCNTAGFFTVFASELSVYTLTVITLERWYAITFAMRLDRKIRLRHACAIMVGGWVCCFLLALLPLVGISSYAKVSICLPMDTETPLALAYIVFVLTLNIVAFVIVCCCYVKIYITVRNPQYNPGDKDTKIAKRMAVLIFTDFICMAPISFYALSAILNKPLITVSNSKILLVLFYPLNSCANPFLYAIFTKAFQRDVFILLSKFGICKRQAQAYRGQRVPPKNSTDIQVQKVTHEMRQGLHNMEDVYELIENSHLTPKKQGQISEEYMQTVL
Estrogen receptor (Homo sapiens), sequence (P03372 whole entry, looked up): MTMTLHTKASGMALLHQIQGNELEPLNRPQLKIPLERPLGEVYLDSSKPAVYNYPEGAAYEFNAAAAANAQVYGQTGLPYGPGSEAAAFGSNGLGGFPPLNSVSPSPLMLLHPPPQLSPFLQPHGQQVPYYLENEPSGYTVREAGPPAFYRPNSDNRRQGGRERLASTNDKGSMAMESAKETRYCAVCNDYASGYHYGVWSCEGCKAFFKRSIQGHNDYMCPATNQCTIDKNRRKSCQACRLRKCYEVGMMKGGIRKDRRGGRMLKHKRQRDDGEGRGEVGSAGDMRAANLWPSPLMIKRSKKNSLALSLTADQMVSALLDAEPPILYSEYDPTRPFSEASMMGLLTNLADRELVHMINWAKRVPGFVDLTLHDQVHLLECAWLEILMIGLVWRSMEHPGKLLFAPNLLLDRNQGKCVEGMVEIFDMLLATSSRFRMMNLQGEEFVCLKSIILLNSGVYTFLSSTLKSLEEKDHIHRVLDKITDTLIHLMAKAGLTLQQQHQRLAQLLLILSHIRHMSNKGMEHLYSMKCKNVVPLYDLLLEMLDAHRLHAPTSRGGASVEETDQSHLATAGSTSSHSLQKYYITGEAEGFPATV
Estrogen receptor beta (Homo sapiens), sequence (Q92731 whole entry, looked up): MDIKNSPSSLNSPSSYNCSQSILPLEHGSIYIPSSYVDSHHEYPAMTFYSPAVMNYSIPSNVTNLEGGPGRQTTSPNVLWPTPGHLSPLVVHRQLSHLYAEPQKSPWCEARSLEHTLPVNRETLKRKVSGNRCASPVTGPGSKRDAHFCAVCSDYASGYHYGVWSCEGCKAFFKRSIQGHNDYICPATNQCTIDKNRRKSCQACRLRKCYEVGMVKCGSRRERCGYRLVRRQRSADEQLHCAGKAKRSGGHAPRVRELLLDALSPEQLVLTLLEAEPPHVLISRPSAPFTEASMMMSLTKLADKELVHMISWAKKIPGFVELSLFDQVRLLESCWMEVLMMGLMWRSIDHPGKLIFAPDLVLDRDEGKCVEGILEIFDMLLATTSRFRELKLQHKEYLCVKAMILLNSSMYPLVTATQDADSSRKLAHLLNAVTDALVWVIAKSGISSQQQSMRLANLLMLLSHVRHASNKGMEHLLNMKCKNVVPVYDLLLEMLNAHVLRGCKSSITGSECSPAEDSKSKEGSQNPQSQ

C[C@H]1O[C@@H](O[C@H]2[C@@H](O)C[C@H](O[C@H]3[C@@H](O)C[C@H](O[C@H]4CC[C@@]5(C)[C@H](CC[C@@H]6[C@@H]5CC[C@]5(C)[C@@H](C7=CC(=O)OC7)CC[C@]65O)C4)O[C@@H]3C)O[C@@H]2C)C[C@H](O)[C@@H]1O
inactive and 237 nM (active): [4]
inactive: [1] | [2] | [6] | [7]
active: [3] 43.5 nM and 47.3 nM | [5] 30.8 nM and 42.2 nM

CC(C)Oc1cccc(NC(=O)c2ccccc2C(F)(F)F)c1
active: [1] 2.17 µM | [3] 17.2 µM
inactive: [8] | [2] | [6] | [7]

CCCSP(=O)(OCC)SCCC
active: [4] 50.3 µM
not listed: [3] | [6] | [10]
inactive: all other assays above

Clc1ccc(Oc2ccccc2)cc1
inactive: [1] | [2] | [3] | [4] | [5] | [6]

CC(C)(C)c1cc([N+](=O)[O-])cc(C(C)(C)C)c1O
active: [1] 3.06 µM | [2] 8.63 µM
inactive: [8] | [5] | [6] | [7] | [9]

COP(N)(=S)OC
not listed: [8] | [9] | [10]
inactive: all other assays above

CCCCCCCCCCBr
inactive: [1] | [10] | [2] | [3] | [5] | [6]

N#CCCSCCC#N
not listed: [8]
inactive: all other assays above

CC1(C)CN=C(NN=C(/C=C/c2ccc(C(F)(F)F)cc2)/C=C/c2ccc(C(F)(F)F)cc2)NC1
active: [1] 6.86 µM | [2] 30.6 µM | [3] 19.3 µM | [5] 19.3 µM
inactive: [4] | [6] | [7]

O=c1[nH]c2ccccc2n1CCCN1CCC(n2c(=O)[nH]c3cc(Cl)ccc32)CC1
inactive: [8] | [7]
active: [1] 4.22 µM | [3] 9.44 µM

CC(C)CC(C)N (centres undefined)
inactive: [1] | [10] | [2] | [6] | [7] | [9]

Cc1cc(Cl)ccc1O[C@H](C)C(=O)O
inactive: [1] | [10] | [2] | [3] | [5] | [6]

CCOc1cc(C(C)(C)C)ccc1C1COC(c2c(F)cccc2F)=N1 (centres undefined)
active: [1] 2.95 µM | [3] 18.6 µM | [5] 29.5 µM
inactive: [2] | [4] | [6]

CC(C)CC(C)Nc1ccc(Nc2ccccc2)cc1 (centres undefined)
inactive: [6] | [9]
active: [1] 12 µM | [10] 30.1 µM | [3] 67.4 µM

CCCN(CCC)CCc1c[nH]c2ccccc12
active: [1] 67.7 µM
not listed: [3] | [4] | [10]
inactive: all other assays above

C[C@@H]1CC[C@@]2(OC1)O[C@H]1[C@@H](O)[C@H]3[C@@H]4CC[C@H]5C[C@@H](O[C@@H]6O[C@H](CO)[C@H](O[C@@H]7O[C@H](CO)[C@@H](O)[C@H](O[C@@H]8OC[C@@H](O)[C@H](O)[C@H]8O)[C@H]7O[C@@H]7O[C@H](CO)[C@@H](O)[C@H](O[C@@H]8O[C@H](CO)[C@@H](O)[C@H](O)[C@H]8O)[C@H]7O)[C@H](O)[C@H]6O)[C@H](O)C[C@]5(C)[C@H]4CC[C@]3(C)[C@H]1[C@@H]2C
active: [1] 1.15 µM | [2] 57.8 µM | [3] 9.16 µM | [5] 10.3 µM
inactive: [4] | [6] | [7]

CC1CCC(C(C)C)C(OC(=O)c2ccccc2N)C1 (centres undefined)
active: [1] 26.9 µM | [10] 8.51 µM | [3] 30.2 µM | [5] 60.3 µM
inactive: [2] | [6] | [7]

CCOC(=O)CC(=O)CCl
inactive: [1] | [3] | [4] | [5] | [6]
active: [2] 61.1 µM

N#CCCC(Br)(C#N)CBr (centres undefined)
inactive: [8] | [6] | [7]
active: [1] 21.7 µM | [3] 43.3 µM

N#C/C=C/c1ccccc1
inactive: [1] | [2] | [3] | [4] | [5] | [6]

C[C@@H]1O[C@@H](O[C@H]2C[C@@H](O)[C@]3(CO)[C@H]4[C@H](O)C[C@]5(C)[C@@H](C6=CC(=O)OC6)CC[C@]5(O)[C@@H]4CC[C@]3(O)C2)[C@H](O)[C@H](O)[C@H]1O
inactive: [1] | [2] | [6]
active: [3] 81.9 nM and 94.4 nM | [4] 366 nM and 168 nM | [5] 46.1 nM and 75 nM

OC(Cc1ccccc1Cl)(Cn1cncn1)C1(Cl)CC1 (centres undefined)
inactive: [8] | [2] | [6] | [7] | [9]
active: [1] 12.2 µM

CC(C)OS(C)(=O)=O
inactive: [1] | [10] | [2] | [6] | [7]

FC(F)(F)c1cccc(C2=CCN(CCc3ccc4ccccc4c3)CC2)c1
inactive: [1] | [10] | [2] | [5]

Cc1ccc(OP(=O)(Oc2ccccc2)Oc2ccccc2)cc1
active: [1] 17.5 µM | [10] 24.7 µM | [3] 31.1 µM
not listed: [5] | [8]
inactive: all other assays above

COC[C@H](C)N(C(=O)CCl)c1c(C)csc1C
inactive: [1] | [8] | [2] | [3] | [6]

O=C1C=CC(=O)c2ccccc21
active: [1] 4.33 µM | [2] 43.3 µM | [3] 21.7 µM | [5] 27.3 µM
inactive: [4] | [6]

ClC1=C(Cl)C2(Cl)C3C(Cl)C(Cl)CC3C1(Cl)C2(Cl)Cl (centres undefined)
inactive: [1] | [2] | [4] | [5] | [6]
active: [10] 12.2 µM and 27.3 µM | [3] 43.1 µM and 61.1 µM
